Drawing on PMC8384837, “Expanding the binding specificity for RNA recognition by a PUF domain”, this text covers binding signal for 10 sequences.

What all share (experiment): yeast three-hybrid, YBZ-1, SC-Leu-His + 0.5 mM 3-AT, 4 days
Conditions in all cases: tags: N-Gal4 AD-HA kept; label: inside an RPR1-promoter hybrid RNA with tandem MS2 sites; ssRNA

Assay [1] addresses PUM1 PUF domain R2-RQC (Homo sapiens, UniProt Q14671 828-1176, N899R;Y900Q;Q903C). The procedure, abridged:
(§1)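 Pumilio-1 PUF domain libraries, randomized at the three base-contacting residues of each repeat, were co-expressed with matching RNA elements from a centromeric plasmid in strain YBZ-1, which carries a LexA–MS2 coat fusion and a HIS3 reporter. Transformants grew for four days on SC-Leu (input) or on SC-Leu-His + 0.5 mM 3-AT (selection), and the repeat regions were PCR-amplified and Illumina-sequenced. The interaction score is the log change in variant frequency from input to selection. That logarithm is base 2, with a pseudocount of 1 where a variant was absent.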

The target of assay [2] is PUM1 PUF domain R5-RAS (Homo sapiens, UniProt Q14671 828-1176, C1007R;R1008A;Q1011S). A digest of the protocol: as §1
The target of assay [3] is PUM1 PUF domain R8-NWF (Homo sapiens, UniProt Q14671 828-1176, Y1123W;Q1126F). A digest of the protocol:
as §1

Assay [4] concerns the target PUM1 PUF domain R8-SYK (Homo sapiens, UniProt Q14671 828-1176, N1122S;Q1126K). The procedure, abridged:
as §1

Assay [5] deals with PUM1 PUF domain R8-KHN (Homo sapiens, UniProt Q14671 828-1176, N1122K;Y1123H;Q1126N). The procedure, abridged:
as §1

For assay [6], the target named is PUM1 PUF domain R5-RRT (Homo sapiens, UniProt Q14671 828-1176, C1007R;Q1011T). A digest of the protocol: as §1
Assay [7] addresses PUM1 PUF domain R3-IWR (Homo sapiens, UniProt Q14671 828-1176, C935I;R936W;Q939R). The procedure, abridged: as §1
In assay [8] the target is PUM1 PUF domain R1-KKS (Homo sapiens, UniProt Q14671 828-1176, S863K;R864K;Q867S). A digest of the protocol:
as §1

In assay [9] the target is PUM1 PUF domain R5-KAN (Homo sapiens, UniProt Q14671 828-1176, C1007K;R1008A;Q1011N). The procedure, abridged: as §1
Assay [10] has as its target PUM1 PUF domain R3-RIA (Homo sapiens, UniProt Q14671 828-1176, C935R;R936I;Q939A). A digest of the protocol: as §1

PUM1 PUF domain R8-KHN, sequence (Q14671 828-1176 N1122K/Y1123H/Q1126N): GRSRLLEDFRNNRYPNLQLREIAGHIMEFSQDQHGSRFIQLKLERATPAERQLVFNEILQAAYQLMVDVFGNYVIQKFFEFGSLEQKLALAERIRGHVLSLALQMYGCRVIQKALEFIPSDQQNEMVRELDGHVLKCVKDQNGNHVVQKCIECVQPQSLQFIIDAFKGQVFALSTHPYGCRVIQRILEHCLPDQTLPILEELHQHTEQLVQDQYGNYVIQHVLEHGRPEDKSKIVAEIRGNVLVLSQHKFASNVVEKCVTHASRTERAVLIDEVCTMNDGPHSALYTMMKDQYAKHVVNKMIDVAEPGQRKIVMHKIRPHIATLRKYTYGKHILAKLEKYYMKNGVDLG
PUM1 PUF domain R3-IWR, sequence (Q14671 828-1176 C935I/R936W/Q939R): as the sequence (Q14671 828-1176 N1122K/Y1123H/Q1126N) above, with C108I, R109W, Q112R, K295N, H296Y, N299Q counted along it
PUM1 PUF domain R5-RRT, sequence (Q14671 828-1176 C1007R/Q1011T): as the sequence (Q14671 828-1176 N1122K/Y1123H/Q1126N) above, with C180R, Q184T, K295N, H296Y, N299Q counted along it
PUM1 PUF domain R5-RAS, sequence (Q14671 828-1176 C1007R/R1008A/Q1011S): as the sequence (Q14671 828-1176 N1122K/Y1123H/Q1126N) above, with C180R, R181A, Q184S, K295N, H296Y, N299Q counted along it
PUM1 PUF domain R2-RQC, sequence (Q14671 828-1176 N899R/Y900Q/Q903C): as the sequence (Q14671 828-1176 N1122K/Y1123H/Q1126N) above, with N72R, Y73Q, Q76C, K295N, H296Y, N299Q counted along it
PUM1 PUF domain R8-NWF, sequence (Q14671 828-1176 Y1123W/Q1126F): as the sequence (Q14671 828-1176 N1122K/Y1123H/Q1126N) above, with K295N, H296W, N299F counted along it
PUM1 PUF domain R8-SYK, sequence (Q14671 828-1176 N1122S/Q1126K): as the sequence (Q14671 828-1176 N1122K/Y1123H/Q1126N) above, with K295S, H296Y, N299K counted along it
PUM1 PUF domain R1-KKS, sequence (Q14671 828-1176 S863K/R864K/Q867S): as the sequence (Q14671 828-1176 N1122K/Y1123H/Q1126N) above, with S36K, R37K, Q40S, K295N, H296Y, N299Q counted along it
PUM1 PUF domain R3-RIA, sequence (Q14671 828-1176 C935R/R936I/Q939A): as the sequence (Q14671 828-1176 N1122K/Y1123H/Q1126N) above, with C108R, R109I, Q112A, K295N, H296Y, N299Q counted along it
PUM1 PUF domain R5-KAN, sequence (Q14671 828-1176 C1007K/R1008A/Q1011N): as the sequence (Q14671 828-1176 N1122K/Y1123H/Q1126N) above, with C180K, R181A, Q184N, K295N, H296Y, N299Q counted along it

In the case of “GGCUAGAACUAGUGGAUCCCCCGGCGCCCGGCGGCUCGAGCCCGGGUAAGUGUAAAGAGUCUGCAUGCCGCCGGGCGCCAUGCCUGCAGGUCGACUCUAGAAAACAUG”, the binding signal in assay [1] is 4.25 log2 enrichment (interaction score).

As to “GGCUAGAACUAGUGGAUCCCCCGGCGCCCGGCGGCUCGAGCCCGGGUAAGUGUUAAUAGUCUGCAUGCCGCCGGGCGCCAUGCCUGCAGGUCGACUCUAGAAAACAUG”, the binding signal in assay [2] was 3.24 log2 enrichment (interaction score).

As to “GGCUAGAACUAGUGGAUCCCCCGGCGCCCGGCGGCUCGAGCCCGGGUAAGCGUAAAUAGUCUGCAUGCCGCCGGGCGCCAUGCCUGCAGGUCGACUCUAGAAAACAUG”, the binding signal was 2.16 log2 enrichment (interaction score) in assay [3], 4.29 log2 enrichment (interaction score) in assay [4] and 5.43 log2 enrichment (interaction score) in [5].

Consider “GGCUAGAACUAGUGGAUCCCCCGGCGCCCGGCGGCUCGAGCCCGGGUAAGUGUAAAUAGUCUGCAUGCCGCCGGGCGCCAUGCCUGCAGGUCGACUCUAGAAAACAUG”, for which the binding signal in assay [5] is 2.21 log2 enrichment (interaction score); in assay [6], 0.94 log2 enrichment (interaction score); in assay [7], 3.61 log2 enrichment (interaction score).

For “GGCUAGAACUAGUGGAUCCCCCGGCGCCCGGCGGCUCGAGCCCGGGUAAGUGUAAAUUGUCUGCAUGCCGCCGGGCGCCAUGCCUGCAGGUCGACUCUAGAAAACAUG”, in assay [8], the binding signal is 5.1 log2 enrichment (interaction score).

“GGCUAGAACUAGUGGAUCCCCCGGCGCCCGGCGGCUCGAGCCCGGGUAAGGGUAAAUAGUCUGCAUGCCGCCGGGCGCCAUGCCUGCAGGUCGACUCUAGAAAACAUG”: in assay [5], the binding signal is 2.46 log2 enrichment (interaction score).

Turning to “GGCUAGAACUAGUGGAUCCCCCGGCGCCCGGCGGCUCGAGCCCGGGUAAGUGUCAAUAGUCUGCAUGCCGCCGGGCGCCAUGCCUGCAGGUCGACUCUAGAAAACAUG”, the binding signal in assay [9] was 5.42 log2 enrichment (interaction score); in assay [2] it was 3.03 log2 enrichment (interaction score); in assay [6], 4.59 log2 enrichment (interaction score).

“GGCUAGAACUAGUGGAUCCCCCGGCGCCCGGCGGCUCGAGCCCGGGUAAGUGUAAGUAGUCUGCAUGCCGCCGGGCGCCAUGCCUGCAGGUCGACUCUAGAAAACAUG”: in [7], the binding signal is 4.57 log2 enrichment (interaction score).

Regarding “GGCUAGAACUAGUGGAUCCCCCGGCGCCCGGCGGCUCGAGCCCGGGUAAGUGUGAAUAGUCUGCAUGCCGCCGGGCGCCAUGCCUGCAGGUCGACUCUAGAAAACAUG”, the binding signal in assay [6] is 1.02 log2 enrichment (interaction score).

In the case of “GGCUAGAACUAGUGGAUCCCCCGGCGCCCGGCGGCUCGAGCCCGGGUAAGUGUAAUUAGUCUGCAUGCCGCCGGGCGCCAUGCCUGCAGGUCGACUCUAGAAAACAUG”, the binding signal in assay [10] was 3.43 log2 enrichment (interaction score); in assay [7] it was 3.7 log2 enrichment (interaction score).
